Avidin bead fluor: compound fluoresces at 488/530 nm on avidin beads. compound fluorescence 488/530 nm, flow cytometry; stronger effect = higher value. fluorescence (KMESF) at 10 µM. hit rate 0.38% among 220,000. AID 1775; in the data active = fluorescence above about 47
RGS7-Gao: modulates binding of RGS7 to human Galphao. P09471. Multiplexed bead flow cytometry; actives lie on both sides. binding response (% of control), % at 10 µM. hit rate 0.35% among 220,000; in the data active = binding response below about 49% or above about 150%; inconclusive = no clear call, values can overlap the other calls; inactive = in between;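 also: fluorescent Galphao held in activated GDP-AlF4 state binding bead-coupled RGS7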
Target sequence (P09471 whole entry, looked up): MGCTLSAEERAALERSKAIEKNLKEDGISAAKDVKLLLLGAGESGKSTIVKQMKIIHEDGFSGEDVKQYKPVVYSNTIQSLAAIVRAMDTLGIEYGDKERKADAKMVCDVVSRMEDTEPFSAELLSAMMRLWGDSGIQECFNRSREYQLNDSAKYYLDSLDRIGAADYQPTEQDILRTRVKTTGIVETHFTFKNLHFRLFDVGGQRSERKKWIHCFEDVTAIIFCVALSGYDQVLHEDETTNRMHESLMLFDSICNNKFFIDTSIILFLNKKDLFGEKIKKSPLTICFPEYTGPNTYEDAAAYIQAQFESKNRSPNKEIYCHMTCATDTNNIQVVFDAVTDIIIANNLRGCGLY
RGS8-Gao reg: human RGS8-Galphao interaction regulation. P09471. multiplexed bead flow cytometry, RGS8-Galphao binding; actives lie on both sides. response (percent of control binding), % at 10 µM. hit rate 0.34% among 220,000. AID 1423; in the data active = response below about 60% or above about 140%; inactive = in between;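 also: Galphao activated as the GDP aluminium fluoride complex binding bead-coupled RGS8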
RGS4-Gao reg: human RGS4-Galphao interaction regulation; Multiplexed bead flow cytometry, RGS4-Galphao binding; actives lie on both sides; binding response (% of control), % at 10 µM; hit rate 0.33% among 220,000; in the data active = binding response below about 49% or above about 150%; inactive = in between;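 also: fluorescent Galphao activated with aluminum fluoride binding bead-coupled RGS4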
GSH bead fluor: GSH bead compound fluorescence profile. GSH beads flow cytometry, compound fluorescence 488/530 nm; stronger effect = higher value. hit rate 0.25% among 190,000. fluorescence (KMESF) at 10 µM. AID 1776; in the data active = fluorescence above about 89;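 also: glutathione beads carrying GST-tagged Bcl family fusion proteins plus one bare bead set; values are compound well signal with DMSO vehicle wells as background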
RGS16-Gao HTS: modulates binding between human RGS16 and Galphao; O15492+P09471; bead-based flow cytometry RGS16-Galphao binding, fluorescence; actives lie on both sides; binding response (% of control), % at 10 µM; hit rate 0.38% among 220,000;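 also: Galphao activated by GDP with aluminum fluoride before binding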
RGS-Gao: regulators of human RGS4-Galphao interaction; AID 1504; shares compounds with RGS16-Gao HTS; RGS4–Galpha-o binding response, % at 10 µM; multiplexed bead flow cytometry, RGS–Galpha-o binding; hit rate 99% among 1,600;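 also: fluorescently labeled Galpha-o bound to GDP with aluminium fluoride binding biotinylated RGS beads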
Biotin-avidin: counter-screen: compounds disrupting biotin binding to avidin beads. shares compounds with RGS16-Gao HTS. streptavidin beads, fluorescein-biotin binding, flow cytometry. inhibition, % at 10 µM. 1,700 tested, under 10 active. AID 1783;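 active = inhibition above 50%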;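 also: median green fluorescence of gated singlet beads compared with DMSO control wells; 0% = DMSO wells and 100% = complete loss of bead fluorescence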
RGS8-Gao confirm: RGS8-Galphao interaction regulation, single point confirmation | shares compounds with RGS16-Gao HTS | bead-based flow cytometry RGS8-Galphao binding, fluorescence; actives lie on both sides | binding response (% of control), % at 10 µM | hit rate 3% among 1,700; in the data active = binding response below about 72% or above about 130%; inactive = in between;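 also: Galphao activated as GDP AlF4 complex before binding bead RGS8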
RGS7-Gao single: RGS7-Galphao interaction regulation, single point confirmation; shares compounds with RGS16-Gao HTS; bead-based flow cytometry RGS7-Galphao binding; actives lie on both sides; response (percent of control binding), % at 10 µM; hit rate 7.8% among 1,700; AID 1837; in the data active = response below about 75% or above about 130%; inactive = in between;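 also: fluorescent Galphao activated with GDP and aluminum fluoride binding bead-coupled RGS7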
RGS16-Gao conf: confirmation of regulators of human RGS16-Galphao interaction; shares compounds with RGS16-Gao HTS; bead-based flow cytometry, RGS16-Galphao binding; actives lie on both sides; response (% of control binding), % at 10 µM; hit rate 4% among 1,700; in the data active = response below about 74% or above about 130%; inactive = in between;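 also: Galphao activated as the GDP aluminium fluoride complex binding bead-coupled RGS16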
RGS4-Gao confirm: RGS4-Galphao interaction regulation, single point confirmation. RGS4-Galphao binding, multiplexed bead flow cytometry; actives lie on both sides. shares compounds with RGS16-Gao HTS. hit rate 4% among 1,700. binding response (% of control), % at 10 µM. AID 1840; in the data active = binding response below about 74% or above about 130%; inactive = in between
RGS19-Gao single: RGS19-Galphao interaction regulation, single point confirmation; response (percent of control binding), % at 10 µM; bead-based flow cytometry RGS19-Galphao binding; actives lie on both sides; hit rate 5% among 1,700; shares compounds with RGS16-Gao HTS; in the data active = response below about 50% or above about 160%; inactive = in between;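 also: 100% = no compound control and 0% = blank background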
Target sequence (P09471 whole entry, looked up): as above
Target sequence (P49795 whole entry, looked up): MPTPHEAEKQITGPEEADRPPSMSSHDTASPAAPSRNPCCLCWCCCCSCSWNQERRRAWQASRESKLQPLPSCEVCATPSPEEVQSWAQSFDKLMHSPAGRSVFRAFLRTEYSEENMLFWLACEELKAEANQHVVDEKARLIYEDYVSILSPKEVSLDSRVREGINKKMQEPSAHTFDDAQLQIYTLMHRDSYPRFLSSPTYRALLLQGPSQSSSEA
Active calls of the source: *; i = inactive; ? = inconclusive; · = no result shown; [ ] = dose if it differs, or a comment. An excerpt weighted towards active compounds, which were near 1.2% of everything screened. Unless noted, no rule for the calls is given here.

SMILES	Avidin bead fluor	RGS7-Gao	RGS8-Gao reg	RGS4-Gao reg	GSH bead fluor	RGS16-Gao HTS	Biotin-avidin	RGS8-Gao confirm	RGS7-Gao single	RGS16-Gao conf	RGS4-Gao confirm	RGS19-Gao single	others
Cc1ccc2nc(-c3cc(N)cc(N)c3)oc2c1	29	80	93	84	18	88	·	·	·	·	·	·
O=C(N/N=C/c1ccc(N2CCOCC2)o1)c1cccc([N+](=O)[O-])c1	2	87	63	87	10	18*	0	97	92	97	96	69	RGS-Gao=87*
CCCc1nc2c(o1)CC(CC(C)SCC)CC2=O (configuration not stated)	-4	-1.3*	7.4*	-7.5*	44	-7.1*	1	99	99	97	97	107
Cc1ccc(Cn2nnc3c(=O)[nH]c(C4CCCN(S(=O)(=O)c5ccccc5)C4)nc32)cc1 (configuration not stated)	9	80	73	73	19	-107*	0	105	99	107	105	109	RGS-Gao=73*
CCN(C(=O)CSc1ccc2ccccc2n1)C1CCS(=O)(=O)C1 (configuration not stated)	10	103	104	104	16	109	·	·	·	·	·	·
COc1ccc(N(CC(=O)Nc2cc(C)on2)S(=O)(=O)c2cc(C)ccc2C)cc1	26	99	97	100	25	93	·	·	·	·	·	·
C=CCN1C(=O)C2(NNc3ccccc3O2)c2ccccc21 (configuration not stated)	10	99	101	100	37	102	·	·	·	·	·	·
COc1ccccc1Nc1nc(N)nc(CN2CCC(Cc3ccccc3)CC2)n1	9	162*[activator]	165*[activator]	178*[activator]	30	-461	1	95	95	97	97	89
CC(C)N1CCN(Cc2ccc(C#CC(C)(C)O)s2)CC1CCO (configuration not stated)	2	99	97	99	8	100	·	·	·	·	·	·
CCN(N=O)[C@@H](Cc1ccccc1)CN(N=O)[C@@H](Cc1ccccc1)CN(C)N=O	1	17*	29*	30*	21	21*	1	102	101	102	102	101
COc1cc(NC(=O)COC(=O)CCc2cc(OC)c(OC)c(OC)c2)cc(OC)c1	10	106	104	102	13	101	·	·	·	·	·	·
COc1ccc(N(CC(=O)Nc2ccc(OC)c(Cl)c2)S(=O)(=O)c2c(C)noc2C)cc1	9	116	141*[activator]	116	16	227*[activator]	-2	101	101	104	102	97	RGS-Gao=116*
Cc1cc(C)c2c(CC(=O)NC(C)C)coc2c1	20	143	151*[activator]	141	16	160	0	102	97	102	99	85	RGS-Gao=141*
CCc1ccc(NC(=O)CSc2nc3ccccc3c(=O)n2CCCN2CCC(C)CC2)cc1	10	101	98	97	20	95	·	·	·	·	·	·
CC(=O)Nc1cnc2ccccc2n1	102*	181*[activator]	102	113	24	108	0	100	102	97	96	91	RGS-Gao=113*
COc1ccc(Cl)cc1N(CC(=O)N/N=C/c1ccc(OC(C)C)cc1)S(=O)(=O)c1ccc(C)c([N+](=O)[O-])c1	12	93	104	100	5	103	·	·	·	·	·	·
O=C(C/C=N\OCc1ccc([N+](=O)[O-])cc1)Nc1ccc(Br)cc1	38	157*[activator]	101	106	18	101	-1	96	95	92	96	85	RGS-Gao=106*
CN(C)C(CNC(=S)Nc1cccc(Cl)c1)c1cccnc1 (configuration not stated)	12	105	104	109	12	106	·	·	·	·	·	·
COC(=O)c1[nH]c2ccccc2c1NC(=O)CN1CCCCCC1	5	106	106	106	25	112	·	·	·	·	·	·
COc1ccccc1/C=C/C=C1\Oc2c(ccc(O)c2CN2CCN(CCO)CC2)C1=O	127*	246*[activator]	146*[activator]	218*[activator]	15	284	1	104	107	101	101	80
O=C(CSc1ccccn1)c1ccc(F)cc1	5	90	89	87	6	92	·	·	·	·	·	·
CSc1nc(C(=O)N2CCCC(C(=O)c3ccc(Cl)cc3)C2)cs1 (configuration not stated)	7	86	69	89	12	19	·	·	·	·	·	·
CCOC(=O)C1CCN(C(=O)CSc2ccc(Cl)cc2)CC1	2	55	49*	49*	15	8.3*	0	106	103	105	105	100
COc1ccc(C(F)(F)F)cc1NC(=O)c1nc2nc(C)cc(C(F)F)n2n1	1	33*	30*	38*	31	5	i	99	106	101	103	101
CCOC(=O)c1ccccc1NC(=S)N1CCN(C2CCCCC2)CC1	11	?	100	99	16	101	·	·	·	·	·	·
COCc1cc(/C=N\NC(=O)Cc2ccc(OC)cc2)ccc1OC	1	98	70	92	10	21*	-1	103	103	100	100	109	RGS-Gao=92*
COc1ccccc1-c1nnc2n1N=C(c1ccc(O)c(O)c1)CS2	4	47*	59*	56	9	22	-2	91	83	87	91	89	RGS-Gao=56*
CC(/C=C1\SC(=S)N(CCC(=O)Nc2nc(C)cs2)C1=O)=C\c1ccccc1	41	?	91	101	·	92	·	·	·	·	·	·
COc1ccc(OC)c2[nH]c(=O)c(CCNC(=O)Cc3cccs3)cc12	8	88	100	96	21	101	·	·	·	·	·	·
COC(=O)CCNCCSc1nnc(-c2ccco2)n1Cc1ccccc1	10	?	100	96	·	97	·	·	·	·	·	·
